Data reported in PubChem BioAssay (NCATS).
Records with an inconclusive call do not appear. The source made the active and inactive calls. Calls follow the shape of the dose curve; as a rule, active = well fitted curve in the direction sought with a large enough effect; inconclusive = small, poorly fitted or top-dose-only effect, or another doubt; inactive = no such curve, though single readings can be large; an effect the other way counts as inactive or inconclusive.

Tests used:
MCC-13 = assay: qHTS assay to identify novel small-molecules to repurpose for Merkel cell carcinoma treatment (AID 1296009); conditions: MCC and control cell lines, CellTiter-Glo viability, 72 h; series mostly up to 46 µM; also: nearly all actives have a fitted effect of over 60% in size
Procedure, shortened: (§1)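 Cells exposed to NPC (8-point) and MIPE (11-point) compound dilutions for 72 hr at 37 degree celsius; viability read by CellTiter-Glo luminescence, normalized to no-cell and DMSO in-plate controls.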

MCC-26 = assay: as above; conditions: MCC and control cell lines, CellTiter-Glo viability, 72 h; series mostly up to 46 µM
Procedure, shortened: as §1

MKL-1 = assay: as above; conditions: MCC and control cell lines, CellTiter-Glo viability, 72 h; series mostly up to 46 µM
Procedure, shortened: as §1

MKL-2 = assay: as above; conditions: MCC and control cell lines, CellTiter-Glo viability, 72 h; series mostly up to 46 µM
Procedure, shortened: as §1

UISO = assay: as above; conditions: MCC and control cell lines, CellTiter-Glo viability, 72 h; series mostly up to 46 µM
Procedure, shortened: as §1

WaGa = assay: as above; conditions: MCC and control cell lines, CellTiter-Glo viability, 72 h; series mostly up to 46 µM
Procedure, shortened: as §1

C33A = assay: Primary qHTS to identify gynecologic anti-cancer compounds using libraries of approved drugs and bioactive compounds (AID 1345084); conditions: Gynecologic cancer cell panel viability, ATPlite luminescence, 48 h; series mostly up to 57.5 µM; also: nearly all actives have a fitted effect of over 55% in size
Procedure, shortened: (§2)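 Five-point cytotoxicity, 48 h drug exposure at 37 C, 5% CO2, on cells seeded 16 h beforehand. ATP content read by ATPlite luminescence.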

CAOV3 = assay: as above; conditions: Gynecologic cancer cell panel viability, ATPlite luminescence, 48 h; series mostly up to 57.5 µM
Procedure, shortened: as §2

CASKI = assay: as above; conditions: Gynecologic cancer cell panel viability, ATPlite luminescence, 48 h; series mostly up to 57.5 µM
Procedure, shortened: as §2

Es-2 = assay: as above; conditions: Gynecologic cancer cell panel viability, ATPlite luminescence, 48 h; series mostly up to 57.5 µM
Procedure, shortened: as §2

HeLa = assay: as above; conditions: Gynecologic cancer cell panel viability, ATPlite luminescence, 48 h; series mostly up to 57.5 µM
Procedure, shortened: as §2

Hek293T = assay: as above; conditions: Gynecologic cancer cell panel viability, ATPlite luminescence, 48 h, control line for the selectivity index; series mostly up to 57.5 µM
Procedure, shortened: as §2

JEG-3 = assay: as above; conditions: Gynecologic cancer cell panel viability, ATPlite luminescence, 48 h; series mostly up to 57.5 µM
Procedure, shortened: as §2

OV90 = assay: as above; conditions: Gynecologic cancer cell panel viability, ATPlite luminescence, 48 h; series mostly up to 57.5 µM
Procedure, shortened: as §2

PA-1 = assay: as above; conditions: Gynecologic cancer cell panel viability, ATPlite luminescence, 48 h; series mostly up to 57.5 µM
Procedure, shortened: as §2

Tov-21-G = assay: as above; conditions: Gynecologic cancer cell panel viability, ATPlite luminescence, 48 h; series mostly up to 57.5 µM
Procedure, shortened: as §2

Tov112D = assay: as above; conditions: Gynecologic cancer cell panel viability, ATPlite luminescence, 48 h; series mostly up to 57.5 µM
Procedure, shortened: as §2

[1] = Drug repurposing screens with cells derived from glioblastoma tumor samples (AID 1345199); conditions: GBM patient neurospheres viability, ATP luminescence, 48 h; also: nearly all actives have a fitted effect of over 40% in size; also: potency is read from the fitted curve at half-maximal effect
Procedure, shortened: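 Four patient lines of CD133+ GBM neurospheres were screened at several concentrations; hits were retested in those lines plus three slower-growing GBM lines, using 48-hour treatment and ATP-based viability.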

SKOV3 = assay: Primary qHTS to identify gynecologic anti-cancer compounds using libraries of approved drugs and bioactive compounds (AID 1345084); conditions: Gynecologic cancer cell panel viability, ATPlite luminescence, 48 h; series mostly up to 57.5 µM; also: nearly all actives have a fitted effect of over 55% in size
Procedure, shortened: as §2

[2] = at 45.9 µM (top of the series), tumour line B
[3] = at 46.1 µM (top of the series), tumour line C
[4] = at 45.9 µM (top of the series), tumour line D
[5] = at 46 µM (top of the series), tumour line A
% is scaled to controls: 0 for no effect and ±100 for the full control effect.

CCOc1ccccc1O[C@H](c1ccccc1)[C@H]1CNCCO1
inactive: outcome (MCC-13) | outcome (MCC-26) | outcome (MKL-1) | outcome (MKL-2) | outcome (UISO) | outcome (WaGa) | outcome (C33A) | outcome (CAOV3) | outcome (CASKI) | outcome (Es-2) | outcome (HeLa) | outcome (Hek293T) | outcome (JEG-3) | Potency (OV90) | outcome (PA-1) | outcome (Tov-21-G) | outcome (Tov112D) | activity, negative = cell killing [1, 2] -15.3% | activity, negative = cell killing [1, 3] 11.5%
active: Potency ([1]; tumour line A) 12.6 µM

CCCCCCCCCCC(CO)CCCCCCCC (stereo not drawn)
active: Potency ([1]; tumour line A) 25.1 µM
inactive: outcome (MCC-13) | outcome (MCC-26) | outcome (MKL-1) | outcome (MKL-2) | outcome (UISO) | outcome (WaGa) | outcome (C33A) | outcome (CAOV3) | outcome (CASKI) | outcome (Es-2) | outcome (HeLa) | outcome (Hek293T) | outcome (JEG-3) | Potency (OV90) | outcome (PA-1) | outcome (SKOV3) | outcome (Tov-21-G) | outcome (Tov112D) | activity, negative = cell killing [1, 2] -11.9% | activity, negative = cell killing [1, 4] -0.979% | activity, negative = cell killing [1, 3] 14%

CC1CCc2cc(F)cc3c(=O)c(C(=O)O)cn1c23 (stereo not drawn)
inactive: outcome (MCC-13) | outcome (MCC-26) | outcome (MKL-1) | outcome (MKL-2) | outcome (UISO) | outcome (WaGa) | outcome (C33A) | outcome (CAOV3) | outcome (CASKI) | outcome (Es-2) | outcome (HeLa) | outcome (Hek293T) | outcome (JEG-3) | Potency (OV90) | outcome (PA-1) | outcome (Tov-21-G) | outcome (Tov112D) | activity, negative = cell killing [1, 2] -0.458% | activity, negative = cell killing [1, 4] -19% | activity, negative = cell killing [1, 5] -20.5% | activity, negative = cell killing [1, 3] -25.6%

Cc1cc(O)cc(C)c1Cl
inactive: outcome (MCC-13) | outcome (MCC-26) | outcome (MKL-1) | outcome (MKL-2) | outcome (UISO) | outcome (WaGa) | outcome (C33A) | outcome (CAOV3) | outcome (CASKI) | outcome (Es-2) | outcome (HeLa) | outcome (Hek293T) | outcome (JEG-3) | outcome (PA-1) | outcome (SKOV3) | outcome (Tov-21-G) | outcome (Tov112D) | activity, negative = cell killing [1, 2] 0.561% | activity, negative = cell killing [1, 4] -6% | activity, negative = cell killing [1, 5] -20% | activity, negative = cell killing [1, 3] 6.74%

Cc1[nH]c(C)c(Cl)c(=O)c1Cl
inactive: outcome (MCC-13) | outcome (MCC-26) | outcome (MKL-1) | outcome (MKL-2) | outcome (UISO) | outcome (WaGa) | outcome (C33A) | outcome (CAOV3) | outcome (CASKI) | outcome (Es-2) | outcome (HeLa) | outcome (Hek293T) | outcome (JEG-3) | Potency (OV90) | outcome (PA-1) | outcome (SKOV3) | outcome (Tov-21-G) | outcome (Tov112D) | activity, negative = cell killing [1, 2] -9.77% | activity, negative = cell killing [1, 4] -2.96% | activity, negative = cell killing [1, 5] -17.9% | activity, negative = cell killing [1, 3] -6.6%

CC(C)NC[C@@H](O)COc1ccc(CC(N)=O)cc1
inactive: outcome (MCC-13) | outcome (MCC-26) | outcome (MKL-1) | outcome (MKL-2) | outcome (UISO) | outcome (WaGa) | outcome (C33A) | outcome (CAOV3) | outcome (CASKI) | outcome (Es-2) | outcome (HeLa) | outcome (Hek293T) | outcome (JEG-3) | Potency (OV90) | outcome (PA-1) | outcome (Tov-21-G) | outcome (Tov112D) | activity, negative = cell killing [1, 2] -18.7% | activity, negative = cell killing [1, 4] 5.31% | activity, negative = cell killing [1, 5] 1.1% | activity, negative = cell killing [1, 3] -9.77%

C/C=C1\[C@H]2C=C(C)C[C@]1(N)c1ccc(=O)[nH]c1C2
inactive: outcome (MCC-13) | outcome (MCC-26) | outcome (MKL-1) | outcome (MKL-2) | outcome (UISO) | outcome (WaGa) | outcome (C33A) | outcome (CAOV3) | outcome (CASKI) | outcome (Es-2) | outcome (HeLa) | outcome (Hek293T) | outcome (JEG-3) | Potency (OV90) | outcome (PA-1) | outcome (Tov-21-G) | outcome (Tov112D) | activity, negative = cell killing [1, 2] -6.65% | activity, negative = cell killing [1, 4] -6.44% | activity, negative = cell killing [1, 5] -18.8% | activity, negative = cell killing [1, 3] 3.14%

CCCCCCCCCCCCCCCCC(C(=O)O)C(O)(CC(=O)O)C(=O)O (stereo not drawn)
inactive: outcome (MCC-13) | outcome (MCC-26) | outcome (MKL-1) | outcome (MKL-2) | outcome (UISO) | outcome (WaGa) | outcome (C33A) | outcome (CAOV3) | outcome (CASKI) | outcome (Es-2) | outcome (HeLa) | outcome (JEG-3) | Potency (OV90) | outcome (PA-1) | outcome (SKOV3) | outcome (Tov-21-G) | outcome (Tov112D) | activity, negative = cell killing [1, 2] -24.2% | activity, negative = cell killing [1, 4] -4.12% | activity, negative = cell killing [1, 5] -28.6% | activity, negative = cell killing [1, 3] -24.9%

CC(=O)OC[C@H]1O[C@@](COC(C)=O)(O[C@H]2O[C@H](COC(C)=O)[C@@H](OC(C)=O)[C@H](OC(C)=O)[C@H]2OC(C)=O)[C@@H](OC(C)=O)[C@@H]1OC(C)=O
inactive: outcome (MCC-13) | outcome (MCC-26) | outcome (MKL-1) | outcome (MKL-2) | outcome (UISO) | outcome (WaGa) | outcome (C33A) | outcome (CAOV3) | outcome (CASKI) | outcome (Es-2) | outcome (HeLa) | outcome (Hek293T) | outcome (JEG-3) | Potency (OV90) | outcome (PA-1) | outcome (SKOV3) | outcome (Tov-21-G) | outcome (Tov112D) | activity, negative = cell killing [1, 2] -8.85% | activity, negative = cell killing [1, 4] -9.16% | activity, negative = cell killing [1, 5] -28.7% | activity, negative = cell killing [1, 3] 2.01%

Nc1ncnc2c1ncn2[C@@H]1O[C@H](COP(=O)(O)O)[C@@H](O)[C@H]1O
inactive: outcome (MCC-13) | outcome (MCC-26) | outcome (MKL-1) | outcome (MKL-2) | outcome (UISO) | outcome (WaGa) | outcome (C33A) | outcome (CAOV3) | outcome (CASKI) | outcome (Es-2) | outcome (HeLa) | outcome (Hek293T) | outcome (JEG-3) | Potency (OV90) | outcome (PA-1) | outcome (Tov-21-G) | outcome (Tov112D) | activity, negative = cell killing [1, 2] 4.49% | activity, negative = cell killing [1, 4] 20.2% | activity, negative = cell killing [1, 5] -19.3% | activity, negative = cell killing [1, 3] -13.6%

C[N+]1(C)CCCC(OC(=O)C(O)(c2ccccc2)c2ccccc2)C1 (stereo not drawn)
inactive: outcome (MCC-13) | outcome (MCC-26) | outcome (MKL-1) | outcome (MKL-2) | outcome (UISO) | outcome (WaGa) | outcome (C33A) | outcome (CASKI) | outcome (Es-2) | outcome (HeLa) | outcome (Hek293T) | outcome (JEG-3) | Potency (OV90) | outcome (PA-1) | outcome (SKOV3) | outcome (Tov-21-G) | outcome (Tov112D) | activity, negative = cell killing ([1]; at 20 µM (top of the series), tumour line C) -3.92% | activity, negative = cell killing ([1]; at 21.2 µM (top of the series), tumour line B) -7.65% | activity, negative = cell killing ([1]; at 21.2 µM (top of the series), tumour line D) 4.26% | activity, negative = cell killing ([1]; at 21.3 µM (top of the series), tumour line A) -24.7%
